# High-throughput results deposited in PubChem by National Center for Advancing Translational Sciences (NCATS).
# The entries come from a sample that favours hits as a whole.
# GRP78 ERSR act = ER stress response induction in glioma | Potency, µM, inactives show top-dose activation, hits mostly activators | 420,000 compounds, 0.02% hits | U87-MG GRP78 promoter luciferase reporter, 16 h | AID 602332; further: series mostly up to about 76 µM; % of control where 0% means no effect; nearly all actives have a fitted effect of over 35% in size
#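 ERSR induction read as luciferase luminescence (Bright-Glo, 10 min at room temperature) in stably transfected human U87-MG glioma cells exposed to compounds for 16 h, using GRP78 as sensor.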
# G9a block = blocks human histone lysine methyltransferase G9a; G9a H3K9 monomethylation, AlphaScreen, 2 h; Potency, µM (titrated, usually from 102 µM), for inactives: top-dose activity, negative = inhibition, hits mostly inhibitors; 350,000 compounds, 8.8% hits; AID 504332; further: on the % scale 0 is the no-effect control and ±100 the full control effect; nearly all actives have a fitted effect of over 75% in size
# Target sequence (Q96KQ7 913-1193 limits assumed): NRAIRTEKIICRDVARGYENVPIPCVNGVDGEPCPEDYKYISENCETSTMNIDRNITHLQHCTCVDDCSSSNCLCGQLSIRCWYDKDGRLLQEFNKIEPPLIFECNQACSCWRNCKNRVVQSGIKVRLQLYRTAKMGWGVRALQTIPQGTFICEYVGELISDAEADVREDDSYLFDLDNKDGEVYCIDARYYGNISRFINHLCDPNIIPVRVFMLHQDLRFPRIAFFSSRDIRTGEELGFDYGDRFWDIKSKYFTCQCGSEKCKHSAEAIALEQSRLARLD
#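 G9a (20 nM) preincubated 15 min RT with compounds, then 500 nM biotinylated H3K9 peptide and 20 uM SAM added; 2 h RT reaction. Monomethyl-H3K9 product detected by AlphaScreen with anti-H3K9me1 antibody, streptavidin donor and anti-rabbit IgG acceptor beads.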
# 12-LOX inh = inhibitors of human 12S-lipoxygenase ALOX12. P18054. purified 12hLO, xylenol orange hydroperoxide absorbance. Potency, µM (series often up to 108 µM), inactives show at the top dose activity change, negative = inhibition, usual class: inhibitors. 580,000 compounds, 1.1% hits. AID 1671190; further: on the % scale 0 is the no-effect control and ±100 the full control effect
#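 Hydroperoxide product was detected by ferrous iron/xylenol orange as the 573 to 405 nm absorbance ratio. Arachidonic acid at 40 uM (final) was turned over for 30 min at room temperature by 150 nM human 12hLO, pH 7.0 Hepes buffer, after 15 min compound preincubation.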
# VDR inhibitor = vitamin D3 receptor (human) inhibition; AID 504847; 400,000 compounds, 0.93% hits; VDR-SRC2-3 peptide fluorescence polarization, 2 h; Potency, µM, without a hit: max response, negative = inhibition, usual class: inhibitors; further: on the % scale 0 is the no-effect control and ±100 the full control effect
#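 Compounds are added to VDR with labelled SRC2-3 coactivator peptide and held 2 h at room temperature. Inhibition of the VDR–peptide interaction is then read as a change in fluorescence polarization.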
# Sfp PPTase inh = Sfp phosphopantetheinyl transferase inhibition. Q9F4F7. Potency, µM, inactives show largest response in the series, negative = inhibition, most hits filed as inhibitors. Biochemical Sfp PPTase activity, qHTS. AID 1490. 310,000 compounds, 3.5% hits;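 further: the enzyme is Sfp with the accession as filed and its product quenches rhodamine fluorescence; 0% = enzyme reaction without inhibitor and -100% = no enzyme wells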
#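 Fluorescence-quenching assay: 15 nM Sfp-PPTase preincubated 15 min at room temperature with compound, then 5 uM rhodamine-CoA and 12.5 uM BHQ-2-labelled YbbR peptide added. Fluorescence (ex 525/em 598 nm) read at start and after 30 min; difference gives rate.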
# An asterisk follows results filed as active; ? = inconclusive; nt = no result given; ! = repeats disagree; [ ] = remark or other dose. The call rests on the fitted dose curve; in most records, active means well fitted curve in the direction sought with a large enough effect; inconclusive means small, poorly fitted or top-dose-only effect, or another doubt; inactive means no such curve, though single readings can be large; an effect the other way counts as inactive or inconclusive. Potency means the concentration at half of the fitted maximal effect.
SMILES,GRP78 ERSR act,G9a block,12-LOX inh,VDR inhibitor,Sfp PPTase inh
COCCn1c(=O)[nH]c2cc(C(=O)Nc3nnc(C)s3)ccc21,-1%,79µM*,-10%,6%,-9%
CCCSc1nc2c(c(=O)n(C)c(=O)n2C)n1C/C=C/c1ccccc1,nt,nt,-4%,nt,nt
CC(C)c1ccc(C2CC(=O)N3CN(C)CSC3=C2C#N)cc1 (stereo not drawn),2%,1.6µM*,nt,?,4.5µM*
CC(=O)c1ccc(NC(=O)CSc2cn[nH]n2)cc1,-2%,?,-11%,7%,11%
COc1ccc(C(=O)/C(C#N)=N/Nc2ccc([N+](=O)[O-])cc2)cc1,-3%,2µM*,?,3%,-4%
Cc1nn(C)c2ncc(NC(=O)CCc3ncc(-c4ccccc4)o3)cc12,nt,nt,-28%,nt,nt
CCOC(=O)c1c(C)n(-c2ccc(C)cc2)c2ccc(OCC(O)CNCCCO)cc12 (stereo not drawn),-17%,8.9µM*,?,-7%,?
Cc1cc2cc(CNC(=O)C(C)Oc3ccccc3)ccc2n1C (stereo not drawn),-4%,-27%,-13%,1%,-13%
Cc1ccc(C(=O)N2CCC3(CC2)NC(=O)N(c2ccccc2Cl)N3)c(C)c1,nt,nt,2.2µM*,nt,nt
O=C1CC(c2ccccc2)N(C(=O)CNC(=O)c2ccc3ccccc3n2)CCCCCN1 (stereo not drawn),nt,nt,92%,nt,nt
COc1ccccc1NC(=S)NC(=O)c1ccc(-c2ccc(Cl)cc2)o1,-1%,-5%,?,7%,18µM*
CCOc1ccc(-n2c(-c3ccccc3)c[nH]c2=S)cc1,-1%,1.3µM*,?,-9%,-24%
CCOC(=O)c1c(C)[nH]c(C2=NNC(=Nc3ccc(OCC)cc3)SC2)c1C,-5%,?,?,?,79µM*
CCCCOC(=O)c1ccc(NC(=S)NC(=O)c2c(Cl)cnn2CC)cc1,-2%,43%[12.7 µM],-21%,2%,45µM*
O=C(/C=C/c1ccc(-c2cccc(Cl)c2)o1)c1cc(Cl)ccc1Cl,nt,nt,18µM*,nt,nt
Cn1c(=O)[nH]c(=O)c2c1nc(SCCO)n2Cc1cccc(Br)c1,nt,nt,-29%,nt,nt
COc1ccc(-n2c(SCC(=O)NCc3ccco3)nc3sc4c(c3c2=O)CCN(C)C4)cc1,1%,79µM*,34%,23%,-2%
CC1(C)Cc2nc3sc4c(NCCO)ncnc4c3cc2CS1,-2%,nt,2%,-12%,-11%
Nc1nonc1N/N=C\c1ccccc1,-4%,-2%,353%,-10%,8%
N#Cc1c(N)n[nH]c1CCCNC(=O)c1cc(-c2ccncc2)nc2ccccc12,nt,nt,31%,nt,nt
O=C(N/N=C/c1cccnc1)c1ccc([N+](=O)[O-])cc1Cl,-2%,-11%,-20%,-4%,4%
Cc1ccc(C)c(NC(=O)CN2CCN(S(=O)(=O)c3cccs3)CC2)c1,nt,nt,-1%,nt,nt
O=C(Oc1nsnc1N1CCOCC1)c1ccccc1,-5%,35µM*,-27%,-13%,-29%
Cc1ccc(C(C)(O)CS(=O)(=O)Cc2ccccc2Cl)cc1 (stereo not drawn),-2%,45µM*,?,0%,-18%
Cn1cccc1Cc1nnc(SCC(=O)NCC2CCCO2)n1-c1ccc(F)cc1 (stereo not drawn),-5%,35µM*,363%,-17%,-2%
SMILES,GRP78 ERSR act,G9a block,12-LOX inh,VDR inhibitor,Sfp PPTase inh
Cc1ccc(CC(=O)N2CCN(c3ccccc3F)CC2)cc1,5%,5%,-5%,-11%,-22%
CN(C)C(=O)COc1ccc(Br)cc1,0%,-8%[59 µM],17%,-3%,6%
Nc1c(C(=O)Nc2ccc(C(=O)O)cc2)sc2nc3c(cc12)CCCC3,-7%,?,18µM*,19%,nt
c1ccc(-c2cccc(N3CCC4(CCNCC4)CC3)c2)cc1,-7%,3%[12.7 µM],?,89µM*,-17%
Cc1ccc(C2CC(c3ccc4c(c3)OCO4)=NN2C(=O)CCC(=O)O)cc1 (stereo not drawn),nt,nt,7%,nt,nt
CC1(C)CC(=O)C2=C(C1)N(c1ccccc1C#N)C(N)=C(C#N)C2c1cccs1 (stereo not drawn),-5%,40µM*,?,4%,-17%
CCOC(=O)/C=C/C(=O)Nc1ccc(S(=O)(=O)Nc2c(C)cc(C)cc2C)cc1,-1%,6%[59 µM],1%,6%,8%
COC(=S)N/C(=N\S(=O)(=O)c1ccc(Cl)cc1)c1ccccc1,-1%,25µM*,?,89µM*,22µM*
COc1ccc(-c2nc(CN3CCN(c4ncnc5ccccc45)CC3)c(C)o2)c(OC)c1,-4%,?,10%,0%,10%
Cc1ccc2nc(Cl)c(/C=C/C(=O)c3ccco3)cc2c1,4%,5%[59 µM],140%,18µM*,-4%
Cc1cccc(NC(=O)COC(=O)Cn2cnc3c2c(=O)n(C)c(=O)n3C)c1,nt,nt,11%,nt,nt
COc1ccc(/C=N/O)cc1O,nt,nt,16%,nt,nt
COCC(C)Nc1nccc(C2(c3ccccc3Cl)CCNCC2)n1 (stereo not drawn),nt,nt,27%,nt,nt
CC(=O)Nc1ccc(C2=NN(CC#N)C(=O)SC2)cc1,-4%,48%[12.7 µM],-7%,29%,14%
CCn1nc(C(=O)Nc2ccc(OC)c(NC(C)=O)c2)c2ccccc2c1=O,nt,nt,-5%,nt,nt
S=C(NCCCNC(=S)Nc1ccccc1)Nc1ccccc1,-2%,-10%[59 µM],?,-21%,-11%
Cc1cccc(Oc2nc(-c3ccccn3)nc3ccccc23)c1,4%,-1%,?,18%,71µM*
CCc1nnc(C(=O)Nc2cccc(C(=O)N3CCOCC3)c2)s1,nt,nt,11%,nt,nt
NS(=O)(=O)c1cccc(NC(=O)CSc2ccccn2)c1,2%,?,-13%,14%,?
CC(=O)Oc1ccc(N(C(C)=O)S(=O)(=O)c2ccccc2)c2ccccc12,4%,nt,4%,nt,nt
CC(=O)c1ccc(NC(=O)c2noc3c2CCCCC3)cc1,0%,56µM*,10%,7%,-10%
COc1cc(OC)c(OC)cc1/C=C1\Oc2cc(OS(C)(=O)=O)ccc2C1=O,-3%,40µM*,10%,-13%,-4%
Brc1ccccc1OCCCN1CCCC1,-2%,nt,?,-5%,-15%
O=c1oc2ccccc2c2oc3cc(O)c(O)cc3c12,?,nt,6.3µM*,26%,?
Cc1ccc(NC2=CC(=O)C(=O)c3ccccc32)cc1,-15%,?,-22%,-14%,-19%
CC(C)Cc1ccc(CC(=O)O)cc1,-6%,11µM*,-13%[22.9 µM],-5%,?
